Laboratory results as given in the supplement of paper PMC8728848.
This excerpt belongs to a sample that is enriched for the strongest signals.

Key:
Experiment in all cases: glycan array binding signal (z-score within array); higher = stronger binding
Settings in all cases: glycan notation: IUPAC condensed, linker removed
[1] = biological target: Fuc(a1-2)Gal(b1-3)GalNAc(a1-3)[Fuc(a1-2)]Gal(b1-4)GlcNAc
Procedure, shortened: (§1)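 Columns mapping to the same glycan were averaged after glycan names were converted to IUPAC-condensed notation. The data come from 3228 arrays in the Consortium for Functional Glycomics database, limited to those with an available protein sequence. Binding is reported as a within-array Z-score averaged across arrays of one protein sequence and across linkers.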

[2] = biological target: Fuc(a1-2)Gal(b1-3)GlcNAc(b1-2)Man(a1-3)[Fuc(a1-2)Gal(b1-3)GlcNAc(b1-2)Man(a1-6)]Man(b1-4)GlcNAc(b1-4)[Fuc(a1-6)]GlcNAc
Procedure, shortened: as §1

[3] = biological target: Fuc(a1-2)Gal(b1-3)[Fuc(a1-4)]GlcNAc(b1-2)Man(a1-3)[Fuc(a1-2)Gal(b1-3)[Fuc(a1-4)]GlcNAc(b1-2)Man(a1-3)]Man(b1-4)GlcNAc(b1-4)GlcNAc
Procedure, shortened: as §1

[4] = biological target: Fuc(a1-2)Gal(b1-3)[Fuc(a1-4)]GlcNAc(b1-2)Man(a1-3)[Fuc(a1-2)Gal(b1-3)[Fuc(a1-4)]GlcNAc(b1-2)Man(a1-6)]Man(b1-4)GlcNAc(b1-4)[Fuc(a1-6)]GlcNAc(b1-4)[Fuc(a1-6)]GlcNAc
Procedure, shortened: as §1

Fuc(a1-2)Gal(b1-4)Glc = biological target: Fuc(a1-2)Gal(b1-4)Glc
Procedure, shortened: as §1

[5] = biological target: Fuc(a1-2)Gal(b1-4)GlcNAc(b1-3)GalNAc
Procedure, shortened: as §1

[6] = biological target: Fuc(a1-2)Gal(b1-4)GlcNAc(b1-6)GalNAc
Procedure, shortened: as §1

[7] = biological target: Fuc(a1-2)[GalNAc(a1-3)]Gal(b1-3)GlcNAc(b1-3)GalNAc
Procedure, shortened: as §1

[8] = biological target: Fuc(a1-2)[GalNAc(a1-3)]Gal(b1-4)GlcNAc(b1-2)Man(a1-3)[Fuc(a1-2)[GalNAc(a1-3)]Gal(b1-4)GlcNAc(b1-2)Man(a1-6)]Man(b1-4)GlcNAc(b1-4)GlcNAc
Procedure, shortened: as §1

[9] = biological target: Fuc(a1-2)[GalNAc(a1-3)]Gal(b1-4)[Fuc(a1-3)]GlcNAc(b1-3)GalNAc
Procedure, shortened: as §1

[10] = biological target: Fuc(a1-2)[GalNAc(a1-4)]Gal(b1-4)GlcNAc
Procedure, shortened: as §1

[11] = biological target: Fuc(a1-3)[Gal(b1-4)]GlcNAc(b1-2)Man
Procedure, shortened: as §1

[12] = biological target: Gal(a1-3)[Gal(a1-4)]Gal(b1-4)GlcNAc
Procedure, shortened: as §1

Gal(a1-4)Gal(b1-4)GlcNAc = biological target: Gal(a1-4)Gal(b1-4)GlcNAc
Procedure, shortened: as §1

Gal(a1-6)Glc = biological target: Gal(a1-6)Glc
Procedure, shortened: as §1

[13] = biological target: Gal(b1-3)GalNAc(a1-3)[Fuc(a1-2)]Gal(b1-4)GlcNAc
Procedure, shortened: as §1

[14] = biological target: Gal(b1-3)GlcNAc(b1-2)Man(a1-3)[Gal(b1-3)GlcNAc(b1-2)Man(a1-6)]Man(b1-4)GlcNAc(b1-4)GlcNAc
Procedure, shortened: as §1

[15] = biological target: Gal(b1-3)GlcNAc(b1-3)Gal(b1-4)GlcNAc(b1-2)[Gal(b1-3)GlcNAc(b1-3)Gal(b1-4)GlcNAc(b1-6)]Man(a1-6)[Gal(b1-3)GlcNAc(b1-3)Gal(b1-4)GlcNAc(b1-2)Man(a1-3)]Man(b1-4)GlcNAc(b1-4)[Fuc(a1-6)]GlcNAc
Procedure, shortened: as §1

Gal(b1-3)GlcNAc6S = biological target: Gal(b1-3)GlcNAc6S
Procedure, shortened: as §1

[16] = biological target: Gal(b1-3)[Fuc(a1-4)]GlcNAc(b1-6)GalNAc
Procedure, shortened: as §1

[17] = biological target: Gal(b1-4)GlcNAc(b1-2)Man(a1-6)[Man(a1-3)]Man(b1-4)GlcNAc(b1-4)GlcNAc
Procedure, shortened: as §1

[18] = biological target: Gal(b1-4)GlcNAc(b1-3)Gal(b1-4)GlcNAc
Procedure, shortened: as §1

B1: PX14367B-bvu-516-23-516 (Bacteroides vulgatus) (protein)
chain: LDTIPTTYVDAGSVFGKTGDAEKVLNGGWNYLMETFNSYANPGYGAMLRANDAMGSDVVLNSKYGFRTHNEFSAIYGKGGTNTLSWLLAYRVINDCNGVLDNIDAAEGTQADRNRIKGQALALRGFLYLHLASCYSFAIDKDPDAVCAPIYTQSTDETIAAEGKPASSVSEVYAQSINDLEEALELIPETYVRDAKHKIDNEVVLGILSRACLYARQWEKAKTYSDKLLAKDNYLMTESEYKAGFNSVDNKEWIWGHAQTNDQSNASYQFHYLDTTTKGSYYYSFNVDPYFRDLFEDGDYRKEMLFWATDPGADVESAAYVWMRNSKFRFRDIENQLGDIVLMRVAEIYLINAEAKAHLNDPDAINKLNDLKTARGAKTIHTNLSQQDLLETIWLERRKELWGEGFSLIDIIRNQQTVVRNAYPEGPIDYIYTDENGQTHTLKKKTQGHRFFNFPDKSAFCPNSKYYLYRITDSEELANKNLYKDHPKLSIYTK
glycan array binding signal (z-score) [1]: -0.284
glycan array binding signal (z-score) [2]: -0.028
glycan array binding signal (z-score) [3]: -0.201
glycan array binding signal (z-score) [4]: -0.237
glycan array binding signal (z-score) (Fuc(a1-2)Gal(b1-4)Glc): -0.35
glycan array binding signal (z-score) [5]: -0.282
glycan array binding signal (z-score) [6]: -0.204
glycan array binding signal (z-score) [7]: -0.26
glycan array binding signal (z-score) [8]: 7.56
glycan array binding signal (z-score) [9]: 0.034
glycan array binding signal (z-score) [10]: 4.75
glycan array binding signal (z-score) [11]: -0.331
glycan array binding signal (z-score) [12]: 5.23
glycan array binding signal (z-score) (Gal(a1-4)Gal(b1-4)GlcNAc): -0.328
glycan array binding signal (z-score) (Gal(a1-6)Glc): -0.252
glycan array binding signal (z-score) [13]: -0.361
glycan array binding signal (z-score) [14]: 7.76
glycan array binding signal (z-score) [15]: 4.21
glycan array binding signal (z-score) (Gal(b1-3)GlcNAc6S): -0.243
glycan array binding signal (z-score) [16]: 4.48
glycan array binding signal (z-score) [17]: 4.25
glycan array binding signal (z-score) [18]: -0.337
